In article PMC4336329 (PLoS ONE, 2015):
Hit rate of the full screen: of about 310,000 compounds, about 14,000 (4.5%) showed an effect of 50% or more. Effects have a minus sign here. For the sample, strong results were picked, then their nearest neighbours and some compounds at random.

The compounds below were run against human ether-à-go-go-related gene (hERG) potassium channel (human, UniProt Q12809) (assay: primary screen, population patch clamp on CHO cells stably expressing hERG; higher = less effect of the substance).
human ether-à-go-go-related gene (hERG) potassium channel, sequence (Q12809 whole entry, looked up): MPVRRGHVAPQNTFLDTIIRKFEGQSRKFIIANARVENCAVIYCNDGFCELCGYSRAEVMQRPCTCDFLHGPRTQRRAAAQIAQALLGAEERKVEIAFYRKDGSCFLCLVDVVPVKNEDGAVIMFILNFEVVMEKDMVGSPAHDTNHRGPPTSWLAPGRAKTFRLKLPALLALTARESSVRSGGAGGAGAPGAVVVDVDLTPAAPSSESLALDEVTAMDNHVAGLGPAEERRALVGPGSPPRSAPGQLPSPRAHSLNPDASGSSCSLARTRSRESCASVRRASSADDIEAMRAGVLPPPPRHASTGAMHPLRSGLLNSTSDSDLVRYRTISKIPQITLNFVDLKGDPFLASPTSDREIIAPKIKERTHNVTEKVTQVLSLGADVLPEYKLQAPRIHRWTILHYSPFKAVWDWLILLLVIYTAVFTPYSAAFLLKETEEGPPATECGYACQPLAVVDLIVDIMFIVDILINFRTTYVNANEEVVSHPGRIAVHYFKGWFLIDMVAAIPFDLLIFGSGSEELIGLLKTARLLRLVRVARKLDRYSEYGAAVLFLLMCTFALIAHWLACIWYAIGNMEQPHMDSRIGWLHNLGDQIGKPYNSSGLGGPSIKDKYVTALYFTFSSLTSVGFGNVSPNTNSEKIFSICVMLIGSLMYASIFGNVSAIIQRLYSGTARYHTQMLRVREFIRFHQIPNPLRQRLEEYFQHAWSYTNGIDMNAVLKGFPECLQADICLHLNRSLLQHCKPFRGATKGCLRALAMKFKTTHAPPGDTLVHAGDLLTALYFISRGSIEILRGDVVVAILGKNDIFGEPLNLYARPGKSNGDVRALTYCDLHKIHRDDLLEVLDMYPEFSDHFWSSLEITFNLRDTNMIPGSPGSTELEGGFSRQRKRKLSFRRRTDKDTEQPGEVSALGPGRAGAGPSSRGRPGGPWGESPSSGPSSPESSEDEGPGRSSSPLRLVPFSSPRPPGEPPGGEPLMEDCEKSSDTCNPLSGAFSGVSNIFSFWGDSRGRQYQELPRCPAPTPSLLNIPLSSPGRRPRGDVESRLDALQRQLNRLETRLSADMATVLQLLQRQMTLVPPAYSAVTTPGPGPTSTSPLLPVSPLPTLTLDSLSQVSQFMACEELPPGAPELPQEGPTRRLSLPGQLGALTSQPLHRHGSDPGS
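Note: peak tail current of the secondary pulse compared with the same well before compound.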

SMILES	hERG current change (%, negative = inhibition) at 10uM
Cc1noc(C)c1S(=O)(=O)N1CCC(C(=O)N2CCN(c3ccccc3Cl)CC2)CC1	-13.6%
Cc1ccc(CNC(=O)c2nc3nc(C)cc(C)n3n2)cc1	14.4%
Cc1csc(SC(C)c2nc3scc(-c4ccccc4)c3c(=O)[nH]2)n1 (stereo not drawn)	6.61%
C#CCNc1nc(CC)nc2c1nnn2Cc1ccccc1F	-0.696%
COc1ccc(C2C(C#N)=C(N)N(N(C)C)C3=C2C(=O)CCC3)cc1 (stereo not drawn)	9.88%
Cc1cccc(NC(=O)COC(=O)c2ccc([N+](=O)[O-])o2)c1C	8.7%
COc1ccc(C(=O)COC(=O)CNC(=O)c2cccc(OC(F)F)c2)cc1	-64.6%
CNCc1ccccc1Sc1cccc2ccccc12.O=C(O)/C=C\C(=O)O	-45.4%
CNC(=O)CN1C(=O)c2cccc3cccc1c23	10.3%
Cc1ccc(C)c2[nH]c(=O)c(CN(CCN3CCCC3)C(=O)Nc3ccc(F)cc3)cc12	-75.7%
O=C(O)c1n[nH]c2ccccc12	-4.09%
COc1ccc(-c2csc(N)n2)cc1	-6.71%
CCc1ccc(CNC(=O)c2ccc(NC(=O)C3=CSCCO3)cc2)cc1	-23%
CCN1CCN(Cc2ccc(NC(=O)c3cc(NC(=O)c4ccc5n[nH]nc5c4)cc(OC)c3)cc2C(F)(F)F)CC1	21.1%
Cc1cc(C)n(-c2ccc(NC(=O)C3CCN(Cc4ccccn4)CC3)cc2)n1	-14.5%
CN1CCN(C(=O)COc2ccc3ccccc3c2)CC1	-3.47%
CC/C(=C\c1oc2cc3ccccc3cc2[n+]1CC)Nc1ccccc1.[I-]	-78.1%
CCCCCCCCCCOC(=O)Cn1c(COc2ccccc2)[n+](C)c2ccccc21.[Cl-]	-76.1%
O=C(O)CCCn1cc(NC(=O)c2ccco2)cn1	26.7%
CN(C)c1nc(-c2ccccc2)nc(-c2ccc(Cl)cc2)c1C#N	8.49%
Cc1ccc(CNCC(O)(c2ccc(F)cc2)c2ccc(F)cc2)cc1	-56.4%
O=C(CN1CCC(n2nnc3cc(F)ccc32)CC1)NCCc1nc2ccccc2[nH]1	-31.6%
NS(=O)(=O)c1ccc(CCNC(=O)[C@@H]2CCCN2S(=O)(=O)c2ccccc2F)cc1	-2.88%
Cc1cc2cc(CNC(=O)Cc3ccc([N+](=O)[O-])cc3)ccc2[nH]1	-50.7%
